Results filed as inconclusive are left out. Where a call stands in place of a potency, no number is given. Calls of active or inactive are those of the source. Calls follow the shape of the dose curve; as a rule, active = well fitted inhibition curve with a large enough effect; inconclusive = small, poorly fitted or top-dose-only effect; inactive = flat fitted curve, though single readings scatter.

The test system of the assay is CP268. As to the kind of experiment: qHTS profiling for inhibitors of Plasmodium falciparum proliferation (AID 504749). Also: nearly all actives have a fitted effect of over 60% in size. Conditions: P. falciparum in erythrocytes, SYBR Green DNA, 72 h; series mostly up to 28.7 µM. The method in brief: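 Each compound contacts P. falciparum-infected red blood cells for 72 h at 37 C; lysis buffer (Tris, EDTA, saponin, Triton X, SYBR Green I) is added and fluorescence measured next morning; values normalized to controls.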
Background: In qHTS, concentration-response curves come from the screen itself.
As to `C#C[C@]1(O)CC[C@H]2[C@@H]3CCc4cc(OC)ccc4[C@H]3CC[C@@]21C`, the Potency entry was “inactive”.

As to `CCCCNC(=O)NS(=O)(=O)c1ccc(N)cc1`, the Potency result was “inactive”.

Turning to `Nc1ccc(C(=O)NCC(=O)O)cc1`, the Potency entry was “inactive”.

With `OC1C(O)C(O)C(O)C(O)C1O` (stereo not drawn), the Potency result was “inactive”.

In the case of `O=S(=O)(O)c1ccc(O)cc1`, the Potency entry was “inactive”.

For the compound `COc1cc(C(=O)NCc2ccc(OCCN(C)C)cc2)cc(OC)c1OC`, the Potency entry is “inactive”.

Turning to `COc1cc(C)nc(-n2nc(C)cc2OC)n1`, the Potency result was “inactive”.

`CC(=O)Oc1ccc(C)cc1`: the Potency entry is “inactive”.

For `CC(=O)NC(=O)c1ccccc1O`, the Potency result is “inactive”.

Turning to `FC(F)(F)C(F)(F)C(F)(F)C(F)(F)C(F)(F)C(F)(F)C(F)(F)C(F)(F)Br`, the Potency result is “inactive”.

In the case of `c1ccc(-c2nc[nH]c2-c2ccccc2)cc1`, the Potency entry was “inactive”.

In the case of `CCNC(=O)NCc1cccc(Cl)c1`, the Potency result is “inactive”.

On to `O=C(O)Cc1csc(-c2ccc(Cl)cc2)n1`, for which the Potency result was “inactive”.

Turning to `Nc1nc(-c2ccccc2)c(Br)c(=O)[nH]1`, the Potency entry is “inactive”.

For the compound `O=c1[nH]c(=O)n([C@H]2C[C@H](O)[C@@H](CO)O2)cc1F`, the Potency result was “inactive”.

As for `CC(=O)Nc1ncc([N+](=O)[O-])s1`, the Potency result was “inactive”.

Consider `Cc1cccc(C)c1NC(=O)CN1CCCCCC1`, for which the Potency entry is “inactive”.

On to `CC[C@H](c1ccc(O)cc1)[C@@H](CC)c1ccc(O)cc1`, for which the Potency entry is “inactive”.

Regarding `Cc1c(-c2ccccc2)oc2c(C(=O)OCCN3CCCCC3)cccc2c1=O`, the Potency result is “inactive”.

Consider `CCCCCCCCCCCCCCCCO`, for which the Potency result was “inactive”.

On to `Oc1ccccc1C=NCc1ccccc1`, for which the Potency result was “inactive”.

Take `CCN(CC)CCNC(=O)COc1ccc(OC)cc1`: the Potency result was “inactive”.

Turning to `COc1cc(N)c(Cl)cc1C(=O)NC1CCN(Cc2ccccc2)CC1`, the Potency entry is “inactive”.

The values are drawn from PubChem BioAssay (NCATS).
